An excerpt weighted towards active compounds, which were near 6.5% of everything screened.
HCMV antiviral – blocks human cytomegalovirus replication. HFF cells, HCMV-luciferase reporter, 72 h; active compounds read low. activity change, negative = inhibition, % at 57.5 µM. 4.5% of 410,000 active. AID 1259415; in the data active = activity change below about -60%; inconclusive = no clear call, values can overlap the other calls; inactive = above about -39%
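Steps: HFFs plated, 16 h 37C; compounds added; HCMV-luciferase added to MOI 1 PFU/cell; 72 h 37C; OneGlo reagent, 5 min room temperature; luminescence read, normalized to controls.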
Lassa entry inh – inhibitors of Lassa virus binding or cell entry. AID 540256. Potency, µM (highest dose often 37.9 µM), most hits filed as inhibitors. 1.2% of 300,000 active. Lassa virus pseudotype entry inhibition, cell reporter; calls by dose curve; tested in HEK293 cells; note: nearly all actives have a fitted effect of over 50% in size
Vaccinia Venus – inhibitors of vaccinia virus (Venus reporter) | 0.46% of 330,000 active | Potency, µM (series often up to 36.5 µM), hits mostly inhibitors | Vaccinia virus Venus reporter expression, fluorescence | AID 720580; calls by dose curve; tested in A549 cells; note: nearly all actives have a fitted effect of over 30% in size
FMDV inh – blocks foot and mouth disease virus; FMDV antiviral cell-based qHTS; Potency, µM (series often up to 57.9 µM), actives largely listed as inhibitors; 1.2% of 410,000 active; AID 1159524; calls by dose curve; tested in HEK293T cells; note: read-out not given here; nearly all actives have a fitted effect of over 45% in size
Vaccinia mCherry – inhibitors of vaccinia virus infection (mCherry reporter signal); Vaccinia virus mCherry reporter infection, fluorescence; 0.63% of 310,000 active; Potency, µM (doses to about 36.5 µM), usual class: inhibitors; calls by dose curve; tested in A549 cells; note: nearly all actives have a fitted effect of over 35% in size
MARV entry inh – Marburg virus entry inhibition | Marburg virus pseudotyped entry inhibition, cell reporter | AID 540276 | Potency, µM (highest dose often 37.8 µM), hits mostly inhibitors | 1.8% of 300,000 active; calls by dose curve; tested in HEK293 cells
Large screens that a line does not name were inactive.

Cc1cccc(CN2C(=O)c3ccccc3S(=O)(=O)c3ccc(C(=O)N4CCN(c5cc(C)ccc5C)CC4)cc32)c1	HCMV antiviral inconclusive
O=C1/C(=C\c2ccccc2)CCc2c1[nH]c1ccccc21	Lassa entry inh inconclusive, MARV entry inh 16.4µM (no result: Vaccinia Venus, Vaccinia mCherry)
Fc1ccc(CNc2ncnc3onc(-c4ccc(F)cc4)c23)cc1	HCMV antiviral inconclusive, FMDV inh inconclusive (no result: MARV entry inh)
CCC(=O)NC(C)c1cc(Cl)c2cccnc2c1O (stereo unspecified)	HCMV antiviral -97.3 (no result: Lassa entry inh, Vaccinia Venus, Vaccinia mCherry, MARV entry inh)
Fc1ccc(CSc2nnc(-c3ccccn3)o2)cc1	none (no result: Lassa entry inh, Vaccinia Venus, Vaccinia mCherry, MARV entry inh)
CCC(=O)N1CCN(c2ccc(-n3c(=O)ccc4cnc5ccc(-c6cnc7ccccc7c6)cc5c43)cc2C(F)(F)F)CC1	HCMV antiviral -83 (no result: Lassa entry inh, Vaccinia Venus, FMDV inh, Vaccinia mCherry, MARV entry inh)
Cc1cc(C)n2nc(C(=O)OCC(=O)NC3CCCCC3)nc2n1	none
O=C1N(Cc2cccnc2)C[C@@H]2C[C@@H](c3cccc(Oc4ccccc4)c3)N3CCC[C@@]123	HCMV antiviral -66.7, FMDV inh inconclusive (no result: Lassa entry inh, Vaccinia Venus, Vaccinia mCherry, MARV entry inh)
CCC(C)NC(=O)COC(=O)c1csc2c1CCCC2 (stereo unspecified)	FMDV inh 3.5µM (no result: Lassa entry inh, MARV entry inh)
Cc1cc(C(=O)NCC2CCC3(CCN(Cc4cc(F)ccc4F)CC3)O2)n(C)n1 (stereo unspecified)	none (no result: HCMV antiviral, Lassa entry inh, MARV entry inh)
CCCOc1ccccc1C(=O)N(Cc1cccc(Br)c1)C1CCS(=O)(=O)C1 (stereo unspecified)	Lassa entry inh inconclusive, FMDV inh 0.708µM, MARV entry inh inconclusive
Cc1cccc(Nc2nc(N)c([N+](=O)[O-])c(N3CCCC(C)C3)n2)c1 (stereo unspecified)	HCMV antiviral -77.3, Lassa entry inh inconclusive, Vaccinia Venus 10µM, FMDV inh 22.4µM, Vaccinia mCherry 12.6µM, MARV entry inh inconclusive
CCOC(=O)CNC(=S)N(Cc1ccc(C)cc1)Cc1ccc(C)o1	HCMV antiviral -81.6, Lassa entry inh inconclusive, MARV entry inh inconclusive
C/C(CC(=O)Nc1cc(C)ccn1)=N\NC(=O)c1cccc(C)c1O	HCMV antiviral -98.0, Lassa entry inh inconclusive, Vaccinia mCherry inconclusive, MARV entry inh inconclusive
O=C(CSc1nc2ccsc2c(=O)n1Cc1ccccc1Cl)NCc1ccc(F)cc1	none
Cn1c(=O)c2c(nc(NCc3ccccc3)n2Cc2ccc(Cl)c(Cl)c2)n(C)c1=O	HCMV antiviral -76, Lassa entry inh inconclusive, Vaccinia Venus inconclusive, FMDV inh inconclusive, Vaccinia mCherry inconclusive, MARV entry inh inconclusive
Cc1cc(S(=O)(=O)NC(C)C)ccc1OCC(=O)N1CCN(Cc2ccc3c(c2)OCO3)CC1	HCMV antiviral -83.9, Lassa entry inh 8.2µM, Vaccinia Venus inconclusive, FMDV inh inconclusive, MARV entry inh inconclusive
CC(=O)/C(N=Nc1cc2c(c([N+](=O)[O-])c1C)C(C)(C)CC2(C)C)=C(\C)O	FMDV inh 25µM
CC(C)(C)C1=CC(O)(c2ccccc2)C=C(C(C)(C)C)C1=O	HCMV antiviral -60.4, FMDV inh inconclusive (no result: Lassa entry inh, Vaccinia Venus, Vaccinia mCherry, MARV entry inh)
CCCCc1ccc(S(=O)(=O)N[C@H]2CC[C@@]34CCCN3C(=O)CCC[C@H]4[C@H]2Cc2ccccc2)cc1	none (no result: Lassa entry inh, Vaccinia Venus, FMDV inh, Vaccinia mCherry, MARV entry inh)
COc1ccc(-n2cnc3ccccc32)cc1	HCMV antiviral -74, Lassa entry inh inconclusive, MARV entry inh inconclusive (no result: FMDV inh)
CC(C)Oc1cccc(C(=O)C2CCCN(C(=O)c3cc(C(F)(F)F)[nH]n3)C2)c1 (stereo unspecified)	Lassa entry inh 13µM
COc1ccc(/C=N/NC(=O)c2nnn(-c3nonc3N)c2-c2cccs2)cc1OC	FMDV inh inconclusive
COc1ccc(C(C[N+](=O)[O-])c2c(C)cc3ccccn23)c(OC)c1 (stereo unspecified)	FMDV inh inconclusive, MARV entry inh inconclusive (no result: Lassa entry inh)
O=c1cc(-c2ccccc2)[nH]n1-c1ccc([N+](=O)[O-])cc1	HCMV antiviral -95.0, FMDV inh inconclusive (no result: Vaccinia Venus, Vaccinia mCherry)
CCCCNC(=O)c1cnn2c(C)c(Cc3c(C)cc(C)cc3C)c(C)nc12	Lassa entry inh inconclusive, Vaccinia Venus inconclusive, FMDV inh 15.8µM (no result: MARV entry inh)
Nc1nc(N)c2cc([N+](=O)[O-])ccc2n1	Vaccinia mCherry inconclusive
O=C(/C=C/c1ccccc1)c1ccc2c(c1)OCO2	none (no result: Lassa entry inh, Vaccinia Venus, Vaccinia mCherry, MARV entry inh)
CCOC(=O)C1CCN(C(=O)c2ccccc2)c2scc(-c3ccccc3)c2C1=O (stereo unspecified)	HCMV antiviral inconclusive, FMDV inh 32µM (no result: Lassa entry inh, MARV entry inh)
COc1ccc(Nc2cc(C)c3cc(NC(=O)Cc4c(F)cccc4Cl)ccc3n2)cc1	HCMV antiviral inconclusive (no result: MARV entry inh)
Cc1ccc(/C=C2/CCc3c([nH]c4ccccc34)C2=O)cc1	Lassa entry inh inconclusive, MARV entry inh inconclusive
CCOC(=O)C1=C(c2ccccc2)NC(SCC(=O)Nc2ccc(C)cc2)=C(C#N)C1c1ccco1 (stereo unspecified)	Vaccinia Venus inconclusive, MARV entry inh inconclusive
COc1ccccc1NC(=S)N=Nc1c(O)[nH]c2ccc(Br)cc12	HCMV antiviral -67 (no result: Lassa entry inh, Vaccinia Venus, Vaccinia mCherry, MARV entry inh)
CC(=O)N1CCc2cc(CNS(=O)(=O)c3ccc(Cl)s3)ccc21	Lassa entry inh inconclusive (no result: MARV entry inh)
CCC(C)c1ccccc1NC(=O)COc1ccc(-c2nnco2)cc1 (stereo unspecified)	MARV entry inh inconclusive
CCN(CC)c1cc2c(cc1F)c(=O)c(S(=O)(=O)c1cccc(C)c1)cn2C	HCMV antiviral -64 (no result: MARV entry inh)
CCOC(=O)[C@H]1[C@H]2COc3ccc(OC)cc3[C@@H]2N2C(=O)c3cc(C)ccc3NC(=O)[C@@]12C	HCMV antiviral -62 (no result: Lassa entry inh, MARV entry inh)
CC(=O)N1CCc2cc(S(=O)(=O)CCC(=O)NCCc3ccc(C)cc3)ccc21	none (no result: Lassa entry inh, Vaccinia Venus, Vaccinia mCherry, MARV entry inh)
COc1cc(C2NC(=S)NC(C)=C2C(=O)c2ccccc2)ccc1O (stereo unspecified)	MARV entry inh inconclusive
Cc1ccc(NC(=O)COc2ccccc2)c(NC(=O)c2ccccc2C)c1	HCMV antiviral -64.5
Oc1c(I)cc(I)c2cccnc12	HCMV antiviral -100.3, Vaccinia Venus inconclusive
CC(C(=O)OCC(=O)NC1CCCC1)N1C(=O)c2ccccc2C1=O (stereo unspecified)	none
Cc1nc(C(C)NC2CCN(c3cccc(NC(=O)c4ccncc4)c3)CC2)cs1 (stereo unspecified)	none (no result: HCMV antiviral, Lassa entry inh, MARV entry inh)
CCc1ccc(NC(=O)CCc2ccc(CC)o2)cc1	none
CC(=O)c1cccc(-c2ccnc3c2CC(C(=O)NCCC(F)(F)F)O3)c1 (stereo unspecified)	none (no result: Lassa entry inh, MARV entry inh)
N=C(N)SCc1ccccc1Cl	FMDV inh inconclusive, MARV entry inh 8.2µM
O=C(CNC(=S)N(Cc1ccccc1)Cc1cccnc1)NCCN1CCOCC1	none
CNC(=O)c1cccc(-n2c(C)nc3cccnc32)c1C	HCMV antiviral active (no result: MARV entry inh)
CC(C)(C)OC(=O)[C@H](Cc1ccccc1)NC(=O)c1nc[nH]c1C(=O)N[C@@H](Cc1ccccc1)C(=O)OC(C)(C)C	HCMV antiviral -68.2, Vaccinia Venus inconclusive, FMDV inh inconclusive, Vaccinia mCherry inconclusive (no result: Lassa entry inh, MARV entry inh)
C(=N\Nc1ccccn1)/c1c[nH]c2ccccc12	HCMV antiviral -68, Vaccinia Venus inconclusive, Vaccinia mCherry inconclusive, MARV entry inh inconclusive
Cc1ccc2nc(NC(=O)C3CCN(S(=O)(=O)c4cccnc4)CC3)sc2c1	FMDV inh inconclusive, Vaccinia mCherry inconclusive (no result: Lassa entry inh, MARV entry inh)

Compound activity from PubChem.
